A number with no mark means an inactive call. Records with an inconclusive call do not appear. Calls of active or inactive are those of the source. Unless noted, calls follow the shape of the full dose curve.

Experiment [1] is described as follows: Nuclear factor erythroid 2-related factor 2/antioxidant responsive element (Nrf2/ARE) small molecule agonists: qHTS cell viability counter screen in human keratinocytes (AID 1919968; active = well fitted curve in the direction sought with a large enough effect in the repeat runs; an effect the other way counts as inactive or inconclusive; also: nearly all actives have a fitted effect of over 55% in size; also: potency is read from the fitted curve at half-maximal effect). The procedure, abridged: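 After a 5 h attachment period, ARE-reporter keratinocytes were dosed with compounds in DMSO and then cultured 23 h at 37 C. Cell viability came from CellTiter-Fluor signal read after a further 1 h.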
For orientation: qHTS replaces the single test concentration by a dilution series.

Experiment [2] is described as follows: Nuclear factor erythroid 2-related factor 2/antioxidant responsive element (Nrf2/ARE) small molecule agonists: luciferase reporter gene qHTS assay in human keratinocytes (AID 1919969). Also: nearly all actives have a fitted effect of over 35% in size. Also: potency is read from the fitted curve at half-maximal effect. On the technique in general: Reporter assays use an easily measured gene product as a stand-in for the process of interest.
For experiment [3], the target named is Gonadotropin-releasing hormone receptor (Homo sapiens) (UniProt P30968). Briefly: Human gonadotropin-releasing hormone receptor (GnRHR) small molecule agonists, calcium flux assay in GnRHR-HEK293 cells (AID 1920063). Also: nearly all actives have a fitted effect of over 35% in size. The procedure, abridged: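 We seeded human GnRHR-expressing HEK293 cells for 18 hours, loaded them with calcium dye for an hour at 37 C, added test compounds, and recorded fluorescence intensity kinetically for three minutes.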
Sequence of Gonadotropin-releasing hormone receptor (Homo sapiens) (P30968 whole entry, looked up): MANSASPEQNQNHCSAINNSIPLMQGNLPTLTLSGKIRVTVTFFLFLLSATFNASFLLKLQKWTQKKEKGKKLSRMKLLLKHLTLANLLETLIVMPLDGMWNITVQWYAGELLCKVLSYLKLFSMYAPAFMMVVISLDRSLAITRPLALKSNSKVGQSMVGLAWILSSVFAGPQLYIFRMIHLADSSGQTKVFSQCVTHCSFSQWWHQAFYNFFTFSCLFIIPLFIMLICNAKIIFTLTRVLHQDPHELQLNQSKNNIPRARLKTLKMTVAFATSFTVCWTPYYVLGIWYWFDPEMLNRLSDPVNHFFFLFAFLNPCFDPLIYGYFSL
A general note: Calcium flux is commonly read through the fluorescence of an indicator in the cells.

The target in experiment [4] is KiSS-1 receptor (Homo sapiens) (UniProt Q969F8). As to the kind of experiment: Human kisspeptin (KISS1R) small molecule agonists, calcium flux assay in KISS1R-HEK293 cells (AID 1920064; active = well fitted curve in the direction sought with a large enough effect in the repeat runs; an effect the other way counts as inactive or inconclusive). The method in brief: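 Kinetic calcium assay, 1 s sampling over 3 min at Ex/Em 480/540, in HEK293 cells engineered with human KISS1R; compounds delivered in DMSO after 1 h dye loading.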
Sequence of KiSS-1 receptor (Homo sapiens) (Q969F8 whole entry, looked up): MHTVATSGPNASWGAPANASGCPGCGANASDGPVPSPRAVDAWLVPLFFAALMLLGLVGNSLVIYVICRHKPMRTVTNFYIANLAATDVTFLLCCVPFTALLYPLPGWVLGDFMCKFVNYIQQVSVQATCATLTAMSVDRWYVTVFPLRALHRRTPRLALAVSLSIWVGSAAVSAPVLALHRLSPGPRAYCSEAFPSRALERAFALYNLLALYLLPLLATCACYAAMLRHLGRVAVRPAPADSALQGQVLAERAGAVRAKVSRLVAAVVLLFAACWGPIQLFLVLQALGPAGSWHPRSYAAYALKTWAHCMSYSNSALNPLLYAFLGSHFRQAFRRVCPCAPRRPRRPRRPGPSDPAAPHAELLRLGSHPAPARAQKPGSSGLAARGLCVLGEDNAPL

The nature of experiment [5]: G protein-coupled receptor (GPCR) small molecule agonists, calcium flux assay: HEK293 wild type cell line counter screen (AID 1920065). The procedure, abridged: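 Calcium-sensitive dye, loaded 1 h at 37 C into cells cultured 18 h, reports compound-evoked calcium release as fluorescence (Ex/Em 480/540), measured over 3 min. Agonist mode; 15-point titrations, triplicate.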

Experiment [6] can be described thus: p53 small molecule agonists, cell-based qHTS assay with human liver microsomes (AID 1963577). Also: potency is read from the fitted curve at half-maximal effect. The method in brief: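 Compounds act here after metabolic activation: human liver microsomes and NADPH, both at 0.5 mg/mL final, were co-added to p53RE-bla cells. Incubation ran 16 h at 37 C, followed by LiveBLAzer detection.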
Experiment [7] in a line: p53 small molecule agonists, cell-based qHTS assay with human liver microsomes: qHTS cell viability counter screen (AID 1963579). Also: nearly all actives have a fitted effect of over 45% in size. The procedure, abridged:
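Cells carrying the p53 response-element beta-lactamase reporter are treated for 16 h at 37 C with test compounds in the presence of human liver microsomes and NADPH (both 0.5 mg/mL final); ATP-based CellTiter-Glo luminescence then reports viability.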

The nature of experiment [8]: p53 small molecule agonists, cell-based qHTS assay with rat liver microsomes: qHTS cell viability counter screen (AID 1963580). Also: nearly all actives have a fitted effect of over 45% in size. The method in brief: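 In HCT-116 cells carrying a p53 response element-bla reporter, compounds were metabolically activated in situ by rat liver microsomes with NADPH over 16 h. Cell ATP content then served as the cytotoxicity measure.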
A short description of experiment [9]: p53 small molecule agonists, cell-based qHTS assay: qHTS cell viability counter screen (AID 1963581). Also: nearly all actives have a fitted effect of over 45% in size. Also: potency is read from the fitted curve at half-maximal effect. The procedure, abridged: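 Following 5 h attachment, HCT-116 p53RE-bla cells took up compound for 16 h at 37 C; the reporter was read with B/G FRET substrate (2 h RT), and viability then via CellTiter-Glo ATP luminescence.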
Experiment [10] is described as follows: p53 small molecule agonists, cell-based qHTS assay (AID 1963582; active = well fitted activation curve with a large enough effect in the signal ratio in the repeat runs, not every such curve was filed as active; the % refers to the signal ratio). The procedure, abridged: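 In this cell-based concentration-response screen, a p53 response element drives beta-lactamase; cells received DMSO-borne compounds after 5 h culture and were incubated a further 16 h before FRET substrate development.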
For experiment [11], the target named is 5-hydroxytryptamine receptor 2A (Homo sapiens) (UniProt P28223). Briefly: 5-hydroxytryptamine receptor 2A (HTR2A) small molecule agonists, cell-based qHTS assay (AID 1963587). Also: nearly all actives have a fitted effect of over 30% in size. The procedure, abridged:
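HTR2A-CHO cells, plated 18 h at 37 C/5% CO2, dye-loaded 1 h at 37 C; compounds in DMSO added by pin tool (agonist mode). Intracellular calcium flux read as kinetic fluorescence on FDSS over 2 min at 1 s intervals.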

Experiment [12] has as its target Muscarinic acetylcholine receptor M1 (Homo sapiens) (UniProt P11229). As to the kind of experiment: Cholinergic receptor muscarinic 1 (CHRM1) small molecule antagonists, cell-based qHTS assay (AID 1963588). Also: nearly all actives have a fitted effect of over 40% in size. The procedure, abridged: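 CHRM1-CHO calcium-flux assay, antagonist mode. Cells were seeded 18 h, dye-loaded 1 h at 37 C and given compound for 5 min at RT, then acetylcholine was added at 50nM. FDSS fluorescence was read 3 min; 15 concentrations, three runs.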

For experiment [13] the target is unchanged. As to the kind of experiment: Cholinergic receptor muscarinic 1 (CHRM1) small molecule agonists, cell-based qHTS assay (AID 1963589). Also: nearly all actives have a fitted effect of over 35% in size. The procedure, abridged: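 Measures agonist-induced intracellular calcium rise. Stable human CHRM1 CHO line, 1 h dye load at 37 C, compounds from DMSO, kinetic fluorescence read.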
Experiment [14] is described as follows: cAMP Responsive Elements (CRE) small molecule agonists, cell-based qHTS assay (AID 1963590). The method in brief:
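A CRE-responsive beta-lactamase reporter in HEK 293T cells was used. Treatment ran 3 h at 37 C; detection used LiveBLAzer B/G FRET substrate for 2 h at room temperature.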

Experiment [15] is described as follows: cAMP Responsive Elements (CRE) small molecule antagonists, cell-based qHTS assay (AID 1963591; active = well fitted inhibition curve with a large enough effect in the signal ratio in the repeat runs, not every such curve was filed as active; the % refers to the signal ratio). The method in brief:
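HEK293T cells carrying a CRE-driven beta-lactamase reporter receive compound and NKH477 (0.25 uM final) for 3 h. Fluorescence from LiveBLAzer B/G FRET substrate is read after 2 h at room temperature.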

The target of experiment [16] is Beta-2 adrenergic receptor (Homo sapiens) (UniProt P07550). As to the kind of experiment: Adrenergic beta2 receptor (ADRB2) small molecule antagonists, cell-based qHTS assay (AID 1963592). Also: nearly all actives have a fitted effect of over 50% in size. Also: potency is read from the fitted curve at half-maximal effect. As to activity change, negative = inhibition: series mostly up to about 92 µM. The method in brief:
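Cells (CHO, stable ADRB2 overexpression) incubated 18-20hr at 37C; compounds added from DMSO; agonist mix (1nM isoproterenol, 100uM IBMX, 25uM Ro-20-1724) added; 0.5hr RT; d2-cAMP and anti-cAMP-cryptate added; 1hr RT; 665/615 nm read.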

Experiment [17] addresses D(2) dopamine receptor (Homo sapiens) (UniProt P14416). Briefly: Dopamine D2 receptor (DRD2) small molecule agonists, cell-based qHTS assay (AID 1963594). Also: nearly all actives have a fitted effect of over 35% in size. The method in brief: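 HEK293 cells stably expressing DRD2 were cultured 24 h at 37 C, then given Ro20-1724 (0.1 mM final) and compounds for 10 min at room temperature. NKH477 (200nM) was then added for 30 min. cAMP was read by HTRF.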

Experiment [18] has the same target. Briefly: Dopamine D2 receptor (DRD2) small molecule antagonists, cell-based qHTS assay (AID 1963595; active = well fitted inhibition curve with a large enough effect in the signal ratio in the repeat runs, with a control signal flat; the % refers to the signal ratio; also: potency is read from the fitted curve at half-maximal effect). The procedure, abridged: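 DRD2-HEK293; 0.1 mM Ro20-1724; cpd 10 min RT; NKH477 200 nM + quinpirole 12 nM, 30 min RT; HTRF cAMP (cAMP-d2/anti-cAMP cryptate), 665/620 nm ratio after 1 h.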
The target of experiment [19] is 5-hydroxytryptamine receptor 2A (Homo sapiens) (UniProt P28223). Briefly: 5-hydroxytryptamine receptor 2A (HTR2A) small molecule antagonists, cell-based qHTS assay (AID 1963586). Also: nearly all actives have a fitted effect of over 45% in size. The method in brief: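 Antagonist-mode intracellular calcium assay: DOI (4 nM) added after 5 min compound pre-incubation at room temperature to dye-loaded HTR2A-CHO cells. Fluorescence followed for 3 min, sampled every second.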
Sequence of 5-hydroxytryptamine receptor 2A (Homo sapiens) (P28223 whole entry, looked up): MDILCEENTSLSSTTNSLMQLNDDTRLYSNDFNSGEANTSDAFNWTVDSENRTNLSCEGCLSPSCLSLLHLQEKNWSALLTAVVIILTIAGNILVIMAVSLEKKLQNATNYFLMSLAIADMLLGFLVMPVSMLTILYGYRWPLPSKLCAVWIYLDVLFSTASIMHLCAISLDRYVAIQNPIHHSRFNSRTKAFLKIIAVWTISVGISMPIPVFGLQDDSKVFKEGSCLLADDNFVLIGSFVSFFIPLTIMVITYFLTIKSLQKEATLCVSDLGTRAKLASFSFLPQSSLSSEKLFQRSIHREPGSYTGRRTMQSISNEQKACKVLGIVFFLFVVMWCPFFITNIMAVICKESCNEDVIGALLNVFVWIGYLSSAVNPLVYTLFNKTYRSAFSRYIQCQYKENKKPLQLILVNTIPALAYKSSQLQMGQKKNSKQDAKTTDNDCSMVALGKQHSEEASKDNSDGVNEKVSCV

Experiment [20] can be described thus: p53 small molecule agonists, cell-based qHTS assay with rat liver microsomes (AID 1963578). The method in brief:
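Read-out is beta-lactamase reporter fluorescence (LiveBLAzer, 2 h, room temperature, dark) in p53RE-bla cells treated 16 h at 37 C with compound, rat liver microsomes and NADPH, both 0.5 mg/mL final.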
% is scaled to controls: 0 for no effect and ±100 for the full control effect.

Sequence of Beta-2 adrenergic receptor (Homo sapiens) (P07550 whole entry, looked up): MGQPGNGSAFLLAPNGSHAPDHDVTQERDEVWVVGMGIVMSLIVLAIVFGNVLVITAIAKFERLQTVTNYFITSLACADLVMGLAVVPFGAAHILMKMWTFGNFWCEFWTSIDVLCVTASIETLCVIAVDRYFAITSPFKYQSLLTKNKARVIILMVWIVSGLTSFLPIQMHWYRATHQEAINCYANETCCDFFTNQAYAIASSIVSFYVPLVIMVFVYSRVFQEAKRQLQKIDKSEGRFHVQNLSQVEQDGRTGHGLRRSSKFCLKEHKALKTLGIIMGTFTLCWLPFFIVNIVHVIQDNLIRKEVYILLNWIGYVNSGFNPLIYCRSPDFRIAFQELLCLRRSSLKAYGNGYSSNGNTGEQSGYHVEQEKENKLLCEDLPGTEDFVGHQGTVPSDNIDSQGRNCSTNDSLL
Sequence of D(2) dopamine receptor (Homo sapiens) (P14416 whole entry, looked up): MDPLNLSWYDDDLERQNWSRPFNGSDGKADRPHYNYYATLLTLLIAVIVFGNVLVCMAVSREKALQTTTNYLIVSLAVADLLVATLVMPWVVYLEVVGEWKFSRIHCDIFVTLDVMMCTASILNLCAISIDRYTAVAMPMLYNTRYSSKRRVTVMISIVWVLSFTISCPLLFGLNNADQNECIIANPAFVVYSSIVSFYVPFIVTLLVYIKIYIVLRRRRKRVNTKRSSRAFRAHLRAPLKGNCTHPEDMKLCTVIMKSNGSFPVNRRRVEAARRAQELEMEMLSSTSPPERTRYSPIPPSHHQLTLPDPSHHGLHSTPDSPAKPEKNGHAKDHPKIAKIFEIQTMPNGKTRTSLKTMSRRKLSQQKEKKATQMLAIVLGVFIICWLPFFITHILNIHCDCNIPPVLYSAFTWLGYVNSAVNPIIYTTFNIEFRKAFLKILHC
Sequence of Muscarinic acetylcholine receptor M1 (Homo sapiens) (P11229 whole entry, looked up): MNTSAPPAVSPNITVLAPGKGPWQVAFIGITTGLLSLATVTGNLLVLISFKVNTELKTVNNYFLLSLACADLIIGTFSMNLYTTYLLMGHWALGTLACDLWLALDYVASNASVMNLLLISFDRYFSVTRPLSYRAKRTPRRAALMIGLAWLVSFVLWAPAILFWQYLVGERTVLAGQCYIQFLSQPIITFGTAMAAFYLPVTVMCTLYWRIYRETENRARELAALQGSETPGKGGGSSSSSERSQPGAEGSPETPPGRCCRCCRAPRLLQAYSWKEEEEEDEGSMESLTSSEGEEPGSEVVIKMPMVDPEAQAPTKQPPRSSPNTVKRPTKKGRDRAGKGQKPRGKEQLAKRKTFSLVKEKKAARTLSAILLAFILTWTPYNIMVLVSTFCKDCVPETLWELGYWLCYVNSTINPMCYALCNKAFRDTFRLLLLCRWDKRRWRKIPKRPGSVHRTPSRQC

As to `NP(N)(=O)NC(=O)c1ccc(F)cc1`, the Potency entry in experiment [1], in [2], in experiment [3], in experiment [4], in experiment [5] and in experiment [6] was “inactive” each time. In addition, the Potency result in experiment [7], in experiment [8], in experiment [9], in [10], in experiment [11] and in [12] was “inactive” in each case. The Potency entry in experiment [13], in experiment [14], in experiment [15], in [16], in experiment [17] and in experiment [18] was “inactive” in each case.

Take `CCCCC(CC)COC(=O)OOC(C)(C)C` (stereo not given): the Potency result in experiment [1], in [2], in experiment [3], in experiment [4], in experiment [5] and in experiment [6] was “inactive” throughout. Further, the Potency entry in experiment [7], in [8], in experiment [9], in experiment [10], in [19] and in [11] was “inactive” throughout. For the same compound, the Potency result in experiment [12], in experiment [14], in [15], in experiment [16] and in experiment [17] was “inactive” throughout.

Consider `Cc1cccc(OP(=O)(Oc2cccc(C)c2)Oc2cccc(C)c2)c1`, for which the Potency result in experiment [1], in experiment [2], in experiment [3], in experiment [4], in experiment [5] and in experiment [6] was “inactive” in each case. The Potency result in [7], in [8], in experiment [9], in experiment [10], in experiment [19] and in [11] was “inactive” in each case. Further, the Potency entry in experiment [12], in experiment [13], in [14], in experiment [15], in experiment [16] and in experiment [17] was “inactive” in each case. Besides, the Potency entry in experiment [18] was “inactive”.

Turning to `CCC[CH2][Sn]([CH2]CCC)([CH2]CCC)[CH2]CCC`, the Potency in experiment [1] was 12.2 µM (active); in experiment [2], 15.4 µM (active); in [9], 40.8 µM (active); in experiment [16], 48.6 µM (active); in experiment [18] it was 38.6 µM (active). Moreover, the Potency entry in experiment [3], in experiment [4], in experiment [5], in experiment [6], in [20] and in [8] was “inactive” each time. In addition, in experiment [12], the Potency result is “inactive”.

With `COc1ccc(C(=O)c2c(C)n(CCN3CCOCC3)c3ccccc23)cc1`, the Potency entry in experiment [1], in [2], in experiment [3], in experiment [4], in [5] and in experiment [6] was “inactive” throughout. The Potency entry in experiment [20], in experiment [9], in experiment [11], in experiment [12], in experiment [13] and in [18] was “inactive” in each case.

For `CC1=C(C(=O)O)N2C(=O)[C@@H](N)[C@H]2SC1`, the figures for the activity change, negative = cytotoxicity in experiment [1] and in experiment [8] were 0.0817% [at 19 µM] and 4.3e-05% [at 13.5 µM], respectively. For the same compound, the activity, positive = activation in experiment [2] was -0.189% [at 19 µM]. Further, the activity change in [3] is 0.673% [at 11.8 µM, hits give high values]. Further, the activation in [4] was 0.11% [at 15.8 µM]; in [5], -0.375% [at 11.8 µM]; in experiment [6], -0.214% [at 13.5 µM]; in [20] it was -0.0529% [at 13.6 µM]; in [10] it was 0.428% [at 13.5 µM]; in experiment [11] it was 1.93% [at 15.9 µM]. In addition, the activation in [13] is 0% [at 15.8 µM]; in [14] it was -0.165% [at 19 µM]; in experiment [17], -15.4% [at 19 µM]. Further, the activity, negative = inhibition in experiment [19] was 25.1% [at 12.7 µM]; in experiment [12], -6.26% [at 12.6 µM]. The activity change, negative = inhibition in [15] was -4.67% [at 18.9 µM]; in experiment [16], 2.77% [at 19 µM]; in [18] it was -2.19% [at 18.9 µM].

With `CCOP(=S)(OCC)SCS(=O)(=O)CC`, the Potency result in experiment [1], in experiment [2], in [3], in experiment [4], in experiment [5] and in experiment [7] was “inactive” throughout. The Potency entry in [8], in [9], in [10], in experiment [19], in [11] and in experiment [12] was “inactive” in each case. The Potency result in [13], in experiment [14], in experiment [15], in experiment [16], in [17] and in [18] was “inactive” in each case. Also, the Potency in experiment [6] was 1.62 µM (active).

These data come from PubChem BioAssay (Tox21).
